Assay results as given in the supplement of paper PMC11732987, “Enantioselective OTUD7B fragment discovery through chemoproteomics screening and high-throughput optimisation” (Communications Chemistry, 2025).

Assays:
Experiment in all cases: log2 ratio of Biotin-Ahx-Ub-VS probe labelling (fragment/DMSO); higher = less target engagement (more negative = stronger competition), active = hit call of the paper (q ≤ 0.05, log2 ratio ≤ -1)
Conditions in all cases: compound concentration: 200 uM; treatment time: 3 h
USP19 = biological target: T1, USP19 (UniProt O94966)
T1 sequence (whole entry): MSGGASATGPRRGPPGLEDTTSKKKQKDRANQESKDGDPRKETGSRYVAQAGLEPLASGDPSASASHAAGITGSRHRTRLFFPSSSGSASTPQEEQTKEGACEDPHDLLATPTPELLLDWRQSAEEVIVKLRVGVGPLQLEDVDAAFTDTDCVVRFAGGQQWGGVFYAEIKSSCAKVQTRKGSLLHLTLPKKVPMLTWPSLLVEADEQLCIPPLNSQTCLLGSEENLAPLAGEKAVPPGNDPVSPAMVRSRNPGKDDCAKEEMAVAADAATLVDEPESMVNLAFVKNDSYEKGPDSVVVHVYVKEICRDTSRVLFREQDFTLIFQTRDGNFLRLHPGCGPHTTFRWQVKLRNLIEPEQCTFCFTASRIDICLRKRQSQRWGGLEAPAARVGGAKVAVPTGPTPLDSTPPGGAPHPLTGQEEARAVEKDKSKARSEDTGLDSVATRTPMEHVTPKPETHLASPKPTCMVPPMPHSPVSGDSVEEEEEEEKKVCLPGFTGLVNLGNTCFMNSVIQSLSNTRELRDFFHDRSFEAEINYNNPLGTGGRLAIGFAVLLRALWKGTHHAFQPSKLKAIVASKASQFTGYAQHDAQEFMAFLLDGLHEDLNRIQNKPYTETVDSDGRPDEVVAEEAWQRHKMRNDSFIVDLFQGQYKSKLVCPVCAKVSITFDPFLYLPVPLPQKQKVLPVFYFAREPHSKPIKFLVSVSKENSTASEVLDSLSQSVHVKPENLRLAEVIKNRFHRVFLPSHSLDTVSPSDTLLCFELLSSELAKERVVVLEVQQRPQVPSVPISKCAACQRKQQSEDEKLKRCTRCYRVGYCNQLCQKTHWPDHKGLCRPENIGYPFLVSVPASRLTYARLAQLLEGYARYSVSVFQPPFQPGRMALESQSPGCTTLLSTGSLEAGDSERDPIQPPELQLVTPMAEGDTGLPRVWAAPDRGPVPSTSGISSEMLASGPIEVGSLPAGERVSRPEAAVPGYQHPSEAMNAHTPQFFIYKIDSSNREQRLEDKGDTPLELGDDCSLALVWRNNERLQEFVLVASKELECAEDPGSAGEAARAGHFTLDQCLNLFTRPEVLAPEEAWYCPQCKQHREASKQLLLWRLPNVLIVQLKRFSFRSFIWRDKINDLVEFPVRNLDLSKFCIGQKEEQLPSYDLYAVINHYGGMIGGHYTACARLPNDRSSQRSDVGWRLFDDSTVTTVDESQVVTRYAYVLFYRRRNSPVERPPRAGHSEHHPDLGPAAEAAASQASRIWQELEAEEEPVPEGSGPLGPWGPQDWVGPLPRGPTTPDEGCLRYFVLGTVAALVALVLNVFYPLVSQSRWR
Procedure, shortened: (§1)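 Labelling with Biotin-Ahx-Ub-VS (0.5 µM final, 1 h) followed a 3 h triplicate treatment of HEK293T lysate (495 µg per sample, Tris/CHAPS/IGEPAL buffer with protease inhibitors) with fragment at 200 µM or vehicle. Labelled DUBs were NeutrAvidin-enriched, digested with LysC and trypsin, and run by diaPASEF LC-MS/MS. The values, average log2 fragment/vehicle ratios by unpaired t-test, come from global-median-normalised Spectronaut label-free quantities. Proteins with ≥2 unique peptides were used.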

USP24 = USP24 (UniProt Q9UPU5)
Procedure, shortened: as §1

USP25 = biological target: T2, USP25 (UniProt Q9UHP3)
T2 sequence (whole entry): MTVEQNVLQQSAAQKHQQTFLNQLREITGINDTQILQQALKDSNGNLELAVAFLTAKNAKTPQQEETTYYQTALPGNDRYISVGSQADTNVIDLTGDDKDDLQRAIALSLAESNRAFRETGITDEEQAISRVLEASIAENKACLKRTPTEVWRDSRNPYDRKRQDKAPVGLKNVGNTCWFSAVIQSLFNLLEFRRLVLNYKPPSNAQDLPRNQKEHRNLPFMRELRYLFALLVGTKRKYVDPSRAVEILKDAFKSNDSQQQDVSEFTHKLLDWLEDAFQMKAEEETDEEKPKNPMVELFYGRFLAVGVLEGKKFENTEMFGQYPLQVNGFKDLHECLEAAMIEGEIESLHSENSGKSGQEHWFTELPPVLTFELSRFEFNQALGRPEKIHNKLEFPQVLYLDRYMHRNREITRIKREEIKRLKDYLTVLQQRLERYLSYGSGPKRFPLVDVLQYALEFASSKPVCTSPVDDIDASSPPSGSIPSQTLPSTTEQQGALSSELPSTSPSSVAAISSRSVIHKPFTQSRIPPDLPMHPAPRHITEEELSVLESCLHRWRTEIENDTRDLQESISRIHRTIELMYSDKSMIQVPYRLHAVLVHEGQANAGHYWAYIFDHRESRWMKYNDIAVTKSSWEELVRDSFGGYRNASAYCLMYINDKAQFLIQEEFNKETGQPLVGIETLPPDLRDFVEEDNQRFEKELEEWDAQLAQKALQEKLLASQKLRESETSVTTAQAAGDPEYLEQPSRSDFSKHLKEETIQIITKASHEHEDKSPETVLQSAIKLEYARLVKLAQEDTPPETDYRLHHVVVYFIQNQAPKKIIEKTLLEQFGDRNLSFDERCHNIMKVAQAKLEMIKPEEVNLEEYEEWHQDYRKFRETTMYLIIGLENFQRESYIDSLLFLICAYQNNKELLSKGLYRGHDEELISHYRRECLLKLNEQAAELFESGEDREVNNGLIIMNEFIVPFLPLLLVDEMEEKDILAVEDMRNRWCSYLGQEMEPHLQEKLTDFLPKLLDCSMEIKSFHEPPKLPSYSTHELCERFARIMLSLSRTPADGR
Procedure, shortened: as §1

USP28 = biological target: T3, USP28 (UniProt Q96RU2)
T3 sequence (whole entry): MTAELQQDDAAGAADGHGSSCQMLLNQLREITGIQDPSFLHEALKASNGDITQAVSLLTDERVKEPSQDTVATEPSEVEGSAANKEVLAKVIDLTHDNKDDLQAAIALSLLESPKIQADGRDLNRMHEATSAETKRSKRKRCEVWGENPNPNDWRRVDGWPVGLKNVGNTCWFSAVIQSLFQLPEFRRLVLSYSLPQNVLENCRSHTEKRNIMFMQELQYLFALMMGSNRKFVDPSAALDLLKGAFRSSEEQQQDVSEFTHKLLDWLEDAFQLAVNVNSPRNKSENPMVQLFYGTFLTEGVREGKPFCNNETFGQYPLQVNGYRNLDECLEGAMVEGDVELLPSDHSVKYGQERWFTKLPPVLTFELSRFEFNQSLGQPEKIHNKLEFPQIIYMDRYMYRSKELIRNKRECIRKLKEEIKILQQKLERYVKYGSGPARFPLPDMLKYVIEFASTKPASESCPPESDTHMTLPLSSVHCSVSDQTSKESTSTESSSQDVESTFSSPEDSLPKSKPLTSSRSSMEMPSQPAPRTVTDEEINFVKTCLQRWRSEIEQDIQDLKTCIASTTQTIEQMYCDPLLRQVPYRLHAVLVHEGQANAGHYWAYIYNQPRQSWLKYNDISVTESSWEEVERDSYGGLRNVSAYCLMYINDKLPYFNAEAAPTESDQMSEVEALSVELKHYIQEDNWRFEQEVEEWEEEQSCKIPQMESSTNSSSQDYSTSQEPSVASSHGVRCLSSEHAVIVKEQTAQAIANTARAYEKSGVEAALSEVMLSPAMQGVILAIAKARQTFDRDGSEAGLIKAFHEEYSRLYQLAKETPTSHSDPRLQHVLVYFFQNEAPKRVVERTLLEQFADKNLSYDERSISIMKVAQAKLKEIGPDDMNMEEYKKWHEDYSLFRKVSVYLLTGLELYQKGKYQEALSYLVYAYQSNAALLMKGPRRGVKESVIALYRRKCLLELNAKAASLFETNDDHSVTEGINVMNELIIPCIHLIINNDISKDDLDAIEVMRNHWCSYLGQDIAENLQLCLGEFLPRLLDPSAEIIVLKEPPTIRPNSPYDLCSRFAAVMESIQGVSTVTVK
Procedure, shortened: as §1

Measured: log2 ratio of Biotin-Ahx-Ub-VS probe labelling

USP24, sequence (Q9UPU5 whole entry): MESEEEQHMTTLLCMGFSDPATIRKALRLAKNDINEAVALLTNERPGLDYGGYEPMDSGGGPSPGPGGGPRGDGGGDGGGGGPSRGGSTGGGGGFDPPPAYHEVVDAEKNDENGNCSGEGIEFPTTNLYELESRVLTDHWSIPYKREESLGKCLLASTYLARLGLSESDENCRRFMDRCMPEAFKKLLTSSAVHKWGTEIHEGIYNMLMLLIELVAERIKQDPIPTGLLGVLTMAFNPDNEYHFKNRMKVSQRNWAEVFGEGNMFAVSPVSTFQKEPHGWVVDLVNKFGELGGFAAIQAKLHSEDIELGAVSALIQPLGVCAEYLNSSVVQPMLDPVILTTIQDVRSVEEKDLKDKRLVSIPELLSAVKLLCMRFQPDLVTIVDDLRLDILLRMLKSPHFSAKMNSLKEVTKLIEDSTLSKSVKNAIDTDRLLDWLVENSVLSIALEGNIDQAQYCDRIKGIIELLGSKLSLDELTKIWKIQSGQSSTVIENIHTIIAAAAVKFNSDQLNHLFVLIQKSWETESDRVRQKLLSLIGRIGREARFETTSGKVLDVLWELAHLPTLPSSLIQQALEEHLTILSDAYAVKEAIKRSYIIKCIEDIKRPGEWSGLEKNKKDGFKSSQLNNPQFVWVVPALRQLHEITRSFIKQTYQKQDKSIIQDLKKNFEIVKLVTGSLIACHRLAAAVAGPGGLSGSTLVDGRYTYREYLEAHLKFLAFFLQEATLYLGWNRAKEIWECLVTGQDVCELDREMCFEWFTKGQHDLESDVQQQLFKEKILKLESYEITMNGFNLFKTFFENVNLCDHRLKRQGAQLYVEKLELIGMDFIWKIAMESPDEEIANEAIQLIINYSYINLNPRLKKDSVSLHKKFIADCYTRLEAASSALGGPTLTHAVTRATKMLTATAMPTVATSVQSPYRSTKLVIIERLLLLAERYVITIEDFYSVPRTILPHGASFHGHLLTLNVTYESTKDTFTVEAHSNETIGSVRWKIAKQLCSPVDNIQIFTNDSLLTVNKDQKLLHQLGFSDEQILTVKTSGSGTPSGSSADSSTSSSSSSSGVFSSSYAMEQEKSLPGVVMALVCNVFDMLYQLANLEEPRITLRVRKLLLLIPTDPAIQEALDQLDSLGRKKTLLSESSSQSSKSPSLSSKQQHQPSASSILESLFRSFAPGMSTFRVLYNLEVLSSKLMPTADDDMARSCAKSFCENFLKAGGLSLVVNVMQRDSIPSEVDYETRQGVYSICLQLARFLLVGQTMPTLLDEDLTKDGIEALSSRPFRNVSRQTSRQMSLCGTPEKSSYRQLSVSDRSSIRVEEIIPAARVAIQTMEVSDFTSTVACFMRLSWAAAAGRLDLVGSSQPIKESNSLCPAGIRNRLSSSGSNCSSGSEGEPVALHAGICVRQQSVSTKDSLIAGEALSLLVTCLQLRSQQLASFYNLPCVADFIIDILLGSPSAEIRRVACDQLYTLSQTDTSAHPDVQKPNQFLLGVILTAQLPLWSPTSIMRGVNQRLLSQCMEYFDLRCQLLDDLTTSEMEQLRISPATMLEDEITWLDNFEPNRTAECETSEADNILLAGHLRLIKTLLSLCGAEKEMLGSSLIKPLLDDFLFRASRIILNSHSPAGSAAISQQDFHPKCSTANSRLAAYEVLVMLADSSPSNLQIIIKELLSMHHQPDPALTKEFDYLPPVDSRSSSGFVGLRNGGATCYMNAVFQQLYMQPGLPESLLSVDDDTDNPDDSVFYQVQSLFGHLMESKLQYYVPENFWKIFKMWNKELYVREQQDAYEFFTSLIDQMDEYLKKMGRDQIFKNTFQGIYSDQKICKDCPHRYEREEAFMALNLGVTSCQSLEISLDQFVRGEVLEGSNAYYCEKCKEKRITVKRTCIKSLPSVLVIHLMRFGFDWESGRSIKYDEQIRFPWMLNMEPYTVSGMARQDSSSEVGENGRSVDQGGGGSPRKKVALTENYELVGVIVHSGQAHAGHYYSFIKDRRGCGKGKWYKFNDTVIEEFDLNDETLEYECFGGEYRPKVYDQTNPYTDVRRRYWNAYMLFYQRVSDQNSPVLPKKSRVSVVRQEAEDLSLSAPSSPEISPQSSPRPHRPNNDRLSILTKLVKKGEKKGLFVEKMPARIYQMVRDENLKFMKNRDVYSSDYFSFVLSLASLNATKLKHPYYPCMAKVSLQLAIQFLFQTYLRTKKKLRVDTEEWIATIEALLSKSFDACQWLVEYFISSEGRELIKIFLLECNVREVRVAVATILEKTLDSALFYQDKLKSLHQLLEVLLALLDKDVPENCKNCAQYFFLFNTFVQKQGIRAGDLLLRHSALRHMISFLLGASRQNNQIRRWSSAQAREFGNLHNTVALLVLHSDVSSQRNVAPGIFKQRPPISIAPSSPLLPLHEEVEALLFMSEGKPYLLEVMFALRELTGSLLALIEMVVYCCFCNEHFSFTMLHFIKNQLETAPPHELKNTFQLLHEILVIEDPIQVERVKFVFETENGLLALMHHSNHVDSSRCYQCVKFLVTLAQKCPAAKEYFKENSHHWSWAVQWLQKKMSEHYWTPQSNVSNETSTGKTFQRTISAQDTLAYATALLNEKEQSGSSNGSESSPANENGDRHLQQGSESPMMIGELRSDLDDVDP

COc1ccc(C2CCCN2C(=O)CCl)c(OC)c1 (centres undefined)
inactive: USP19 -0.593 | USP24 -0.807 | USP25 -0.175 | USP28 -0.41
